{
  "source": "PubChem BioAssay AID1259351",
  "about": "(ICCB-Longwood Screening Facility, Harvard Medical School, 2017)",
  "note": "Some of the results follow. A number with no mark means an inactive call. Activity calls are given as the source filed them.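 The calls were made as follows: active = inhibition score at or above a set limit, where the score is 100 minus the three-replicate mean percent of control signal; inactive = the rest.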",
  "data": [
    {"molecular_target": "Guanine nucleotide-binding protein G(i) subunit alpha-3 (Homo sapiens) (UniProt P08754)", "assay": "GIV-Galphai3 complex disruption, bead proximity readout – biochemical, AlphaScreen, His-GIV, GST-Galphai3, orthogonal assay for GIV-Galpha-i inhibitor project, confirmation (AID 1259351)", "details": "purified proteins, 90 min, at 100 µM, stronger effect = lower value", "values": [
      {"compound": "CC1=NOC(=O)C1C(c1cccc(Br)c1)c1c(C)[nH]n(-c2ccccc2)c1=O", "note": "(centres undefined)", "AlphaScreen counts": "2770 (active)"},
      {"compound": "Cc1ccc(C(=O)N2CCc3cc(CNC(=O)c4ccc(Br)cc4)ccc32)cc1", "AlphaScreen counts": 29400},
      {"compound": "Cc1ccc(NC(=O)c2nc[nH]c2C(=O)N2CCCCC2)c(C(=O)c2ccccc2)c1", "AlphaScreen counts": 27800},
      {"compound": "N#CSc1cc(SC#N)c(N)nc1N", "AlphaScreen counts": "24300 (active)"},
      {"compound": "O=C(O)CCC(C(=O)O)N1C(=O)/C(=C\\c2ccco2)SC1=S", "note": "(centres undefined)", "AlphaScreen counts": "2280 (active)"},
      {"compound": "Cc1nn(-c2ccccc2)c2sc(-c3noc(-c4ccccc4F)n3)cc12", "AlphaScreen counts": 31800},
      {"compound": "COC(=O)Cn1nc2c(-c3nc(-c4ccc(Cl)cc4)no3)cccn2c1=O", "AlphaScreen counts": 27400},
      {"compound": "O=C(NN=c1c(=O)c2ccccc2c1=O)c1ccncc1", "AlphaScreen counts": 28200},
      {"compound": "CCC(=O)N1CCc2cc(N3CC(C(=O)N4CCN(C(C)C)CC4)CC3=O)ccc21", "note": "(centres undefined)", "AlphaScreen counts": 27700},
      {"compound": "COc1ccccc1N1C(=O)/C(=C/c2ccc(Cl)cc2)C=C1c1ccccc1", "AlphaScreen counts": 45900},
      {"compound": "CC(=O)Oc1cccc2c1C(=O)C=CC2=O", "AlphaScreen counts": 35600},
      {"compound": "CCOC(=O)C1=C(C)N(c2ccc(OC)cc2)C(=O)/C1=C\\c1ccco1", "AlphaScreen counts": "21400 (active)"},
      {"compound": "COc1ccc(Nc2cc(C(=O)NCCCN(C)c3ccccc3)c3ccccc3n2)c(OC)c1", "AlphaScreen counts": 33800},
      {"compound": "CCOc1cc(/C=C2/C(=O)N(c3nn[nH]n3)N=C2C)cc(Cl)c1OCC", "AlphaScreen counts": "1950 (active)"},
      {"compound": "N#CC(C#N)=C(C#N)/C=C/n1c2ccccc2c2ccccc21", "AlphaScreen counts": "4560 (active)"},
      {"compound": "COc1ccc(N=Nc2c(-c3ccc(OC)cc3)[nH]oc2=O)cc1", "AlphaScreen counts": 54000},
      {"compound": "COc1ccccc1CNc1ncc2nc(-c3ccccc3)oc2n1", "AlphaScreen counts": 40200},
      {"compound": "CCOC(=O)c1nc2cc(C)c(C)cc2nc1NC1CCCCC1", "AlphaScreen counts": 38900},
      {"compound": "O=C(O)c1c2ccccc2[nH]c2c1oc1cc(=O)ccc12", "AlphaScreen counts": "19100 (active)"},
      {"compound": "COC1=C(N2CCOCC2)C(=O)c2ccccc2C1=O", "AlphaScreen counts": "29700 (active)"},
      {"compound": "CC(=O)Nc1ccc(Nc2c3c4c(cccc4[nH]c2=O)C(=O)c2ccccc2-3)cc1", "AlphaScreen counts": 27100},
      {"compound": "O=C(O)c1cc(NS(=O)(=O)c2ccc3c(c2)CCCC3)cnc1N1CCOCC1", "AlphaScreen counts": 28400},
      {"compound": "Cn1cccc1/C=C1\\C(=O)NC(=S)N(c2ccccc2)C1=O", "AlphaScreen counts": "799 (active)"},
      {"compound": "Cc1ccc(N2C(=O)/C(=C/c3ccc(OCC(=O)O)c(Br)c3)C(=O)NC2=S)cc1", "AlphaScreen counts": "6910 (active)"}
    ]}
  ]
}
